Measurements: PubChem BioAssay (NCATS)
Results filed as inconclusive are left out. Active and inactive are the calls of the source. Calls follow the shape of the dose curve; as a rule, active = well fitted inhibition curve with a large enough effect; inconclusive = small, poorly fitted or top-dose-only effect; inactive = flat fitted curve, though single readings scatter.

Columns and labels:
[1] = qHTS profiling for inhibitors of Plasmodium falciparum proliferation (AID 504749);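 also: 0% = DMSO vehicle and full inhibition = artemisinin control; nearly all actives have a fitted effect of over 60% in size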; settings: P. falciparum in erythrocytes, SYBR Green DNA, 72 h
How it was run: (§1)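 Readout was DNA-dye fluorescence from lysed cultures, ex 485/em 535 nm. Parasitized red cells had grown 72 h with compound; data scaled between 0.29 uM artemisinin and DMSO wells and corrected using vehicle-only plates.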

3D7 = test: as above; settings: P. falciparum in erythrocytes, SYBR Green DNA, 72 h; series mostly up to 28.7 µM
How it was run: as §1

7G8 = test: as above; settings: P. falciparum in erythrocytes, SYBR Green DNA, 72 h; series mostly up to 28.7 µM
How it was run: as §1

AA1029 = test: as above; settings: P. falciparum in erythrocytes, SYBR Green DNA, 72 h; series mostly up to 28.7 µM
How it was run: as §1

AS120 = test: as above; settings: P. falciparum in erythrocytes, SYBR Green DNA, 72 h; series mostly up to 28.7 µM
How it was run: as §1

ATS189 = test: as above; settings: P. falciparum in erythrocytes, SYBR Green DNA, 72 h; series mostly up to 28.7 µM
How it was run: as §1

ATS95 = test: as above; settings: P. falciparum in erythrocytes, SYBR Green DNA, 72 h; series mostly up to 28.7 µM
How it was run: as §1

C2A = test: as above; settings: P. falciparum in erythrocytes, SYBR Green DNA, 72 h; series mostly up to 28.7 µM
How it was run: as §1

CP185 = test: as above; settings: P. falciparum in erythrocytes, SYBR Green DNA, 72 h; series mostly up to 28.7 µM
How it was run: as §1

CP191 = test: as above; settings: P. falciparum in erythrocytes, SYBR Green DNA, 72 h; series mostly up to 28.7 µM
How it was run: as §1

CP192 = test: as above; settings: P. falciparum in erythrocytes, SYBR Green DNA, 72 h; series mostly up to 28.7 µM
How it was run: as §1

CP194 = test: as above; settings: P. falciparum in erythrocytes, SYBR Green DNA, 72 h; series mostly up to 28.7 µM
How it was run: as §1

CP201 = test: as above; settings: P. falciparum in erythrocytes, SYBR Green DNA, 72 h; series mostly up to 28.7 µM
How it was run: as §1

CP203 = test: as above; settings: P. falciparum in erythrocytes, SYBR Green DNA, 72 h; series mostly up to 28.7 µM
How it was run: as §1

CP211 = test: as above; settings: P. falciparum in erythrocytes, SYBR Green DNA, 72 h; series mostly up to 28.7 µM
How it was run: as §1

CP215 = test: as above; settings: P. falciparum in erythrocytes, SYBR Green DNA, 72 h; series mostly up to 28.7 µM
How it was run: as §1

CP217 = test: as above; settings: P. falciparum in erythrocytes, SYBR Green DNA, 72 h; series mostly up to 28.7 µM
How it was run: as §1

CP237 = test: as above; settings: P. falciparum in erythrocytes, SYBR Green DNA, 72 h; series mostly up to 28.7 µM
How it was run: as §1

CP238 = test: as above; settings: P. falciparum in erythrocytes, SYBR Green DNA, 72 h; series mostly up to 28.7 µM
How it was run: as §1

CP247 = test: as above; settings: P. falciparum in erythrocytes, SYBR Green DNA, 72 h; series mostly up to 28.7 µM
How it was run: as §1

[2] = at 28.7 µM (top of the series), parasite line A
[3] = at 28.7 µM (top of the series), parasite line B

CN[C@@H]1[C@H](O[C@H]2[C@H](O[C@H]3[C@H](O)[C@@H](O)[C@H](N=C(N)N)[C@@H](O)[C@@H]3N=C(N)N)O[C@@H](C)[C@]2(O)C=O)O[C@@H](CO)[C@H](O)[C@H]1O
inactive: activity, negative = inhibition [1, 2] 5.41% | activity, negative = inhibition [1, 3] 15.5% | Potency (3D7) | Potency (7G8) | Potency (AA1029) | Potency (AS120) | Potency (ATS189) | Potency (ATS95) | Potency (C2A) | Potency (CP185) | Potency (CP191) | Potency (CP192) | Potency (CP194) | Potency (CP201) | Potency (CP203) | Potency (CP211) | Potency (CP215) | Potency (CP217) | Potency (CP237) | Potency (CP238) | Potency (CP247)

FC(F)(F)C(F)(F)C(F)(F)C(F)(F)C(F)(F)C(F)(F)F
inactive: activity, negative = inhibition [1, 2] 2.24% | activity, negative = inhibition [1, 3] 2.03% | Potency (3D7) | Potency (7G8) | Potency (AA1029) | Potency (AS120) | Potency (ATS189) | Potency (ATS95) | Potency (C2A) | Potency (CP185) | Potency (CP191) | Potency (CP192) | Potency (CP194) | Potency (CP201) | Potency (CP203) | Potency (CP211) | Potency (CP215) | Potency (CP217) | Potency (CP237) | Potency (CP238) | Potency (CP247)

CC(=O)NCCCS(=O)(=O)O
inactive: activity, negative = inhibition [1, 2] 2.58% | activity, negative = inhibition [1, 3] 11.9% | Potency (3D7) | Potency (7G8) | Potency (AA1029) | Potency (AS120) | Potency (ATS189) | Potency (ATS95) | Potency (C2A) | Potency (CP185) | Potency (CP191) | Potency (CP192) | Potency (CP194) | Potency (CP201) | Potency (CP203) | Potency (CP211) | Potency (CP215) | Potency (CP217) | Potency (CP237) | Potency (CP238) | Potency (CP247)

CC(C)[C@@H](N)C(=O)O
inactive: activity, negative = inhibition [1, 2] 1.17% | activity, negative = inhibition [1, 3] 12.2% | Potency (3D7) | Potency (7G8) | Potency (AA1029) | Potency (AS120) | Potency (ATS189) | Potency (ATS95) | Potency (C2A) | Potency (CP185) | Potency (CP191) | Potency (CP192) | Potency (CP194) | Potency (CP201) | Potency (CP203) | Potency (CP211) | Potency (CP215) | Potency (CP217) | Potency (CP237) | Potency (CP238) | Potency (CP247)

OC[C@H]1O[C@@H]2O[C@H]3[C@H](O)[C@@H](O)[C@@H](O[C@H]4[C@H](O)[C@@H](O)[C@@H](O[C@H]5[C@H](O)[C@@H](O)[C@@H](O[C@H]6[C@H](O)[C@@H](O)[C@@H](O[C@H]7[C@H](O)[C@@H](O)[C@@H](O[C@H]1[C@H](O)[C@H]2O)O[C@@H]7CO)O[C@@H]6CO)O[C@@H]5CO)O[C@@H]4CO)O[C@@H]3CO
inactive: activity, negative = inhibition [1, 2] 6.28% | activity, negative = inhibition [1, 3] 7.95% | Potency (3D7) | Potency (7G8) | Potency (AA1029) | Potency (AS120) | Potency (ATS189) | Potency (ATS95) | Potency (C2A) | Potency (CP185) | Potency (CP191) | Potency (CP192) | Potency (CP194) | Potency (CP201) | Potency (CP203) | Potency (CP211) | Potency (CP215) | Potency (CP217) | Potency (CP237) | Potency (CP238) | Potency (CP247)

CO[C@H]1C[C@@H]2CC[C@@H](C)[C@@](O)(O2)C(=O)C(=O)N2CCCC[C@H]2C(=O)O[C@H]([C@H](C)C[C@@H]2CC[C@@H](OC(=O)C(C)(CO)CO)[C@H](OC)C2)CC(=O)[C@H](C)/C=C(\C)[C@@H](O)[C@@H](OC)C(=O)[C@H](C)C[C@H](C)/C=C/C=C/C=C/1C
inactive: activity, negative = inhibition [1, 2] 5.02% | activity, negative = inhibition [1, 3] 6.39% | Potency (3D7) | Potency (7G8) | Potency (AA1029) | Potency (AS120) | Potency (ATS189) | Potency (ATS95) | Potency (C2A) | Potency (CP185) | Potency (CP191) | Potency (CP192) | Potency (CP194) | Potency (CP201) | Potency (CP203) | Potency (CP211) | Potency (CP215) | Potency (CP217) | Potency (CP237) | Potency (CP238) | Potency (CP247)

CC(=O)Oc1cc(C(F)(F)F)ccc1C(=O)O
inactive: activity, negative = inhibition ([1]; at 12.8 µM (top of the series), parasite line A) 7.13% | activity, negative = inhibition ([1]; at 12.8 µM (top of the series), parasite line B) 12.5% | Potency (3D7) | Potency (7G8) | Potency (AA1029) | Potency (AS120) | Potency (ATS189) | Potency (ATS95) | Potency (C2A) | Potency (CP185) | Potency (CP191) | Potency (CP192) | Potency (CP194) | Potency (CP201) | Potency (CP203) | Potency (CP211) | Potency (CP215) | Potency (CP217) | Potency (CP237) | Potency (CP238) | Potency (CP247)

O=C(O)c1ccc(NC(=O)[C@H](Cc2ccc(O)cc2)NC(=O)c2ccccc2)cc1
inactive: activity, negative = inhibition [1, 2] 3.76% | activity, negative = inhibition [1, 3] 5.17% | Potency (3D7) | Potency (7G8) | Potency (AA1029) | Potency (AS120) | Potency (ATS189) | Potency (ATS95) | Potency (C2A) | Potency (CP185) | Potency (CP191) | Potency (CP192) | Potency (CP194) | Potency (CP201) | Potency (CP203) | Potency (CP211) | Potency (CP215) | Potency (CP217) | Potency (CP237) | Potency (CP238) | Potency (CP247)

FCOC(C(F)(F)F)C(F)(F)F
inactive: activity, negative = inhibition [1, 2] 11.2% | activity, negative = inhibition [1, 3] -2.57% | Potency (3D7) | Potency (7G8) | Potency (AA1029) | Potency (AS120) | Potency (ATS189) | Potency (ATS95) | Potency (C2A) | Potency (CP185) | Potency (CP191) | Potency (CP192) | Potency (CP194) | Potency (CP201) | Potency (CP203) | Potency (CP211) | Potency (CP215) | Potency (CP217) | Potency (CP237) | Potency (CP238) | Potency (CP247)

N=C(N)n1cccn1
inactive: activity, negative = inhibition [1, 2] -11.6% | activity, negative = inhibition [1, 3] 1.65% | Potency (3D7) | Potency (7G8) | Potency (AA1029) | Potency (AS120) | Potency (ATS189) | Potency (ATS95) | Potency (C2A) | Potency (CP185) | Potency (CP191) | Potency (CP192) | Potency (CP194) | Potency (CP201) | Potency (CP203) | Potency (CP211) | Potency (CP215) | Potency (CP217) | Potency (CP237) | Potency (CP238) | Potency (CP247)

CC(C)Cc1ccc([C@@H](C)C(=O)NS(C)(=O)=O)cc1
inactive: activity, negative = inhibition [1, 2] 3.44% | activity, negative = inhibition [1, 3] -5.62% | Potency (3D7) | Potency (7G8) | Potency (AA1029) | Potency (AS120) | Potency (ATS189) | Potency (ATS95) | Potency (C2A) | Potency (CP185) | Potency (CP191) | Potency (CP192) | Potency (CP194) | Potency (CP201) | Potency (CP203) | Potency (CP211) | Potency (CP215) | Potency (CP217) | Potency (CP237) | Potency (CP238) | Potency (CP247)

O=C1c2ccccc2C(=O)C1c1ccc(F)cc1
inactive: activity, negative = inhibition [1, 2] -6.63% | activity, negative = inhibition [1, 3] 2.77% | Potency (3D7) | Potency (7G8) | Potency (AA1029) | Potency (AS120) | Potency (ATS189) | Potency (ATS95) | Potency (C2A) | Potency (CP185) | Potency (CP191) | Potency (CP192) | Potency (CP194) | Potency (CP201) | Potency (CP203) | Potency (CP211) | Potency (CP215) | Potency (CP217) | Potency (CP237) | Potency (CP238) | Potency (CP247)
